Screens (PubChem BioAssay)
Sa ugtP lethal: kills S. aureus RN4220 lacking UgtP; S. aureus RN4220 ugtP deletion, OD600 growth, 16 h; growth inhibition, % (concentration not given with the values); 330,000 tested, 0.54% active; in the data active means growth inhibition above about 68%;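 further: plate controls were untreated wells for no effect and antibiotic for full effect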
Mtb hypoxia rep: Mtb hypoxia fluorescent reporter inhibition | M. tuberculosis hypoxia-regulated fluorescent reporter, fluorescence | fluorescence inhibition, % (no concentration beside the values) | 300,000 tested, 0.1% active | AID 1159583; in the data active means fluorescence inhibition mostly above about 23%, no sharp cut-off; inactive means mostly below about 17%
BJeLR lethal: BJeLR cell viability loss; BJeLR (HRASV12) viability, CellTiter-Glo ATP luminescence, 48 h; inhibition, % (test concentration not listed); 300,000 tested, 0.17% active; AID 1554; in the data active means inhibition above about 50%
Sa RN4220 lethal: kills Staphylococcus aureus RN4220. S. aureus RN4220 growth, OD600, 16 h. inhibition, % (test concentration not listed). 330,000 tested, 0.33% active. AID 1259311; in the data active means inhibition above about 85%;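 further: plate controls were untreated cells for no effect and reference antibiotic for full effect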
CCHF vOTU inh-1: blocks the CCHF virus ovarian tumor domain protease | CCHFV vOTU protease, Pep-AMC fluorescence | 370,000 tested, 0.55% active | AID 651958 | inhibition, % at 11.5 µM; further: 0% = vehicle wells with enzyme and 100% = no enzyme wells
RecA intein inh: blocks M. tuberculosis RecA intein splicing | P9WHJ3 | cell-free RecA intein splicing, fluorescence | inhibition, % (test concentration not listed) | 290,000 tested, 0.75% active; in the data active means inhibition above about 30%;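 further: 0% = vehicle wells and 100% = reference inhibitor control wells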
Target sequence (P9WHJ3 whole entry, looked up): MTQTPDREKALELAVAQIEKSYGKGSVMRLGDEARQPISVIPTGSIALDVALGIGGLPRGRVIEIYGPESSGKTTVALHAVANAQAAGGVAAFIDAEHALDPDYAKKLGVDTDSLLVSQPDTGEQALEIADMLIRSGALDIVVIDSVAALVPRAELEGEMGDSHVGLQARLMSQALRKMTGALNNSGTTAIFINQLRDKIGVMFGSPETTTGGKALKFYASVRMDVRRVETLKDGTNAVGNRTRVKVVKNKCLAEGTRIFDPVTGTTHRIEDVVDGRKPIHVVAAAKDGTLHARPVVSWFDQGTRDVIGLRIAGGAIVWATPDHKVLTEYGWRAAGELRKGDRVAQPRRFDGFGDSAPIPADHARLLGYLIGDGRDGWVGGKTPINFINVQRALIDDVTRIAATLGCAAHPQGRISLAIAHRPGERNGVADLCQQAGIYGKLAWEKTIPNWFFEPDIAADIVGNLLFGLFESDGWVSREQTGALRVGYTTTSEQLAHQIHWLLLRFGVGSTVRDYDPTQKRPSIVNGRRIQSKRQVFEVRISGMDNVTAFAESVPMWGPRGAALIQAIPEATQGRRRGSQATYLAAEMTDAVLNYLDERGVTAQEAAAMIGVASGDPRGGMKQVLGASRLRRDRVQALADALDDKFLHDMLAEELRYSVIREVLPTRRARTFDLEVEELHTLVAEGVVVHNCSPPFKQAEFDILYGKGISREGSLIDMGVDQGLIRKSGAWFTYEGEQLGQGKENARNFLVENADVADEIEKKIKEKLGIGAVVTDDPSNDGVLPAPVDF
CCHF vOTU inh-2: CCHFV vOTU protease inhibition, confirmation; Recombinant CCHFV vOTU, Pep-AMC fluorescence; AID 686976; inhibition, % at 11.5 µM; 1,900 tested, 17% active; shares compounds with CCHF vOTU inh-1
The depositor's hits bear a star; / = no result given. The list is not random: actives were taken first. Their share in the collection is about 1.6%. Unless noted, no stated cut-off is given here; in the data, active means inhibition above about 30%; inactive means the rest.

SMILES	Sa ugtP lethal	Mtb hypoxia rep	BJeLR lethal	Sa RN4220 lethal	CCHF vOTU inh-1	RecA intein inh	CCHF vOTU inh-2
COCCNC(=O)C(C#N)=Cc1ccc(-c2ccc(OC)cc2[N+](=O)[O-])o1	-14	-7	/	-2	/	/	/
COc1cccc(N/N=C/c2cccc(Br)c2O)c1	/	/	4	/	-6	8	/
CCOc1ccc(Cl)cc1C1=CC(=O)CC(c2ccc(OC)cc2)C1 (configuration not stated)	-18	12	/	2	/	/	/
Cc1cc(C)cc(NC(=O)CN(C)S(=O)(=O)c2cccc3nsnc23)c1	-1	10	-1	1	21	/	/
O=C(NCCN1C(=O)S/C(=C\c2ccc(OC(F)F)cc2)C1=O)C1=COCCO1	0	5	19	4	/	5	/
CC(C)(C)C1C=C(C(=O)Nc2ccccc2)OC(OCCCCO)C1 (configuration not stated)	6	6	/	7	/	/	/
CCOC(=O)C1=C(Cc2ccc(C)cc2)C(=O)c2ccccc2C1=O	/	/	24	/	96*	61*	-9
Cc1ccccc1C(=O)Nc1sc(C)c(C)c1C(=O)c1ccccc1	29	5	1	-5	3	5	/
CCOC(=O)C1C2COc3ccc(Cl)cc3C2N2C(=O)C(C)NC(=O)[C@@]12C (some centres not stated)	-12	-2	/	0	/	/	/
COc1ccccc1C(=O)Nc1ccc(NC(=O)C2CCCCC2)nc1	15	12	-16	-2	39*	8	-21
CN(C(=O)COC(=O)COc1ccc2ccccc2c1)c1c(N)n(Cc2ccccc2)c(=O)[nH]c1=O	3	25	/	-1	30*	/	-41
CC(C)N(C)C1=CC(=O)C(N(C)C(C)C)=CC1=O	2	16	/	0	44*	/	-2
Cc1[nH][nH]c(=O)c1C(c1ccc(-c2cccc(C(=O)O)c2)o1)c1c(C)[nH][nH]c1=O	2	2	2	1	40*	/	-14
CC(=O)Nc1ccc(N=Nc2ccccc2)cc1	-4	5	-14	-2	6	2	/
CCOc1ccc(N=Cc2ccc([N+](=O)[O-])cc2)c(O)c1	/	/	/	/	35*	/	-3
CCOc1ccc(-n2c(=S)sc3c(=O)n(-c4ccccc4)c(SCC(=O)O)nc32)cc1	12	-4	-2	3	10	-27	/
O=C(c1ccc2nc(-c3ccco3)c(-c3ccco3)nc2c1)N1CCN(c2ccccc2)CC1	-3	4	-2	2	48*	-25	-8
COc1ccccc1NC(=O)CC1SC(=NN=C2CCCc3ccccc32)NC1=O (configuration not stated)	0	-1	/	-2	/	/	/
CCCCCCCCCC(=O)N[C@@H]1c2cc(OC)c(OC)cc2C[C@H]1O	12	2	/	2	31*	/	-1
COC(CC=CC(O)COCc1ccccc1)OC (configuration not stated)	-2	15	/	6	/	/	/
CCOC(=O)[C@]12CCCC=C1N(Cc1ccc(Cl)cc1Cl)C(=O)[C@H](CC(=O)NCCc1ccccc1OC)C2	/	/	/	/	30*	/	-2
Cc1ccc(S(=O)(=O)N2[C@@H](c3ccc(C(C)(C)C)cc3)C(C(=O)O)=CC[C@H]2c2ccc3c(c2)OCO3)cc1	-1	-2	/	6	30*	/	3
CCOC(=O)C(CNc1ccc(O)cc1)NC(=O)c1ccccc1 (configuration not stated)	/	/	/	/	49*	/	0
CCCCn1c(N)c(N(CC)C(=O)c2ccccc2F)c(=O)[nH]c1=O	1	15	-6	6	33*	-1	-11
Cc1ccc(SCC(=O)OCC(=O)NC2CCCCCCC2)cc1	2	9	-13	3	30*	-3	4
SMILES	Sa ugtP lethal	Mtb hypoxia rep	BJeLR lethal	Sa RN4220 lethal	CCHF vOTU inh-1	RecA intein inh	CCHF vOTU inh-2
O=C(NC1CCCCC1)C(c1ccnc2ccccc12)n1c(=O)c(-c2ccco2)nc2ccccc21 (configuration not stated)	/	/	/	/	33*	/	-33
CCOC1OC(C(=O)N2CCOCC2)=CC(c2ccc(C(F)(F)F)cc2)C1CCCO (configuration not stated)	7	12	/	9	/	/	/
CCOc1cccc(CNc2ccc(O)cc2)c1OCc1ccc(Cl)cc1	6	/	-7	-4	31*	-13	-2
CCOC(=O)c1[nH]c2ccccc2c1NC(C)=O	-2	0	-5	1	2	1	/
O=C(O)C1CCC1C(=O)Nc1nc(-c2ccc(Cl)s2)cs1 (configuration not stated)	14	2	-10	1	0	1	/
O=C1c2ccccc2C(=O)c2c1cccc2N1CCCC1	16	7	-2	12	75*	16	-5
Cc1cccc2c1[nH]c1nc(N/N=C\c3ccco3)nnc12	/	/	1	/	37*	-2	1
CCCn1c(=O)[nH]c(=O)c2c1nc(-c1ccccc1OC(F)F)n2CCOC	4	7	1	5	-11	0	/
CCOC(=O)C(O)(c1ccc(NC(=S)NC(=O)c2ccc(Cl)cc2Cl)c(C)c1)C(F)(F)F (configuration not stated)	45	-4	-12	9	10	5	/
CCOc1ccc(Br)cc1S(=O)(=O)Nc1ccc(C(=O)Nc2ccccc2OC)cc1	-10	3	0	-3	7	-1	/
O=C(Cc1ccccc1)Nc1ccc(NC(=O)c2ccccc2)nc1	4	9	-2	-5	33*	1	-18
CCOC(=O)c1c(/N=C/c2cc([N+](=O)[O-])ccc2O)sc(C)c1C	/	/	-9	/	30*	-5	13
O=C(Cc1c[nH]c2ccccc12)Nc1ccc(Nc2cccnc2)c(-c2ccc(-c3ccccc3)cc2F)c1	/	/	/	/	30*	/	-25
Cc1cc(C)c2sc(N(CCCN(C)C)C(=O)c3ccc(Br)s3)nc2c1	0	/	12	0	31*	5	4
COC(=O)[C@]12C[C@H](CC(=O)NCc3cccc(C(F)(F)F)c3)C(=O)N(Cc3ccc(Cl)cc3Cl)C1=C[C@H](C(C)(C)C)O[C@@H]2C	/	/	/	/	32*	/	15
COC(=O)[C@@]12C[C@@H](CC(=O)NCc3ccccc3)C(=O)N(CCc3ccc(OC)c(OC)c3)C1=CCC(C)(C)C2	/	/	/	/	20	/	/
CC(=O)NS(=O)(=O)c1ccc(Nc2ccc([N+](=O)[O-])c3nonc23)cc1	9	38*	10	5	30*	9	13
